Compound activity (PubChem)
PLCg1 inh – blocks human PLC-gamma1 enzyme activity. purified PLC-gamma1, fluorogenic substrate, fluorescence. inhibition, % at 12.2 µM. 370,000 tested, 0.84% active. AID 720700; in the data active means inhibition above about 9.5%
KLK7 zymogen act – proKLK7 (human) activation, primary screen. purified proKLK7, EDANS-DABCYL substrate fluorescence; 100% is mature enzyme control, 0% vehicle. activation, % at 7 µM. 370,000 tested, 0.9% active. AID 652039;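 active means activation above the mean of all tested compounds plus 3 SD, computed per campaign excluding outliers beyond control limits, cut at about 13% in these data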
ADAM10 inh – inhibits human ADAM10; 370,000 tested, 0.62% active; inhibition, % at 7 µM; recombinant ADAM10, EDANS/DABCYL FRET peptide cleavage, 3 h; O14672;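 active means inhibition above a per-campaign cutoff equal to the mean of compounds falling between control-based bounds plus 3 SD, cut at about 20% in these data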
PLCb3 inh – blocks human PLC-beta3 enzyme activity | Q01970 | Purified PLC-beta3, fluorogenic substrate, fluorescence | inhibition, % at 12.2 µM | 370,000 tested, 0.18% active | AID 720704; in the data active means inhibition above about 11%
ADAM17 inh – inhibits human ADAM17. P78536. recombinant ADAM17, EDANS/DABCYL FRET peptide cleavage. inhibition, % at 6.95 µM. 370,000 tested, 0.83% active. AID 720648;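 active means inhibition above the mean of compounds lying between control limits plus 3 SD, set per campaign, cut at about 8.5% in these data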
Target sequence (P78536 215-824 limits assumed): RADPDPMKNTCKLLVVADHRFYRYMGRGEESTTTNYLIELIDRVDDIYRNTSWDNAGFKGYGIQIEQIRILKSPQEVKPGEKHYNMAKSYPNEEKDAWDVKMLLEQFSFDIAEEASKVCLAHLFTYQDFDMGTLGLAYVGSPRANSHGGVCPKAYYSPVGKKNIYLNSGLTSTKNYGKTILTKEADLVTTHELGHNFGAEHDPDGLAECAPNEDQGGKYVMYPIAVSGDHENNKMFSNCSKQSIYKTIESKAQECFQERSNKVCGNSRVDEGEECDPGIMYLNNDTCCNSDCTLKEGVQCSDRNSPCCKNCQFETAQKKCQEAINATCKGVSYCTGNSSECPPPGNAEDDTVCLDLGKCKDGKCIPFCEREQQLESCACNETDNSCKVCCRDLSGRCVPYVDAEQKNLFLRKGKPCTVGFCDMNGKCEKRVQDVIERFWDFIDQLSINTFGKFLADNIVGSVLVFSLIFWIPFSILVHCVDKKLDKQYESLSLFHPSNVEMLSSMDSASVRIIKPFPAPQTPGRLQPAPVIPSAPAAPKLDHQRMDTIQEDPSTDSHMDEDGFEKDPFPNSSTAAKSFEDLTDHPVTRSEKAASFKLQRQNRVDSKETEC
ADAM10 counter – ADAM10 inhibition, counter-screen for ADAM17 exosite hits | recombinant ADAM10, EDANS/DABCYL FRET peptide cleavage, 3 h | inhibition, % at 6.95 µM | 2,900 tested, 47% active | AID 743256 | shares compounds with ADAM17 inh;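 active means mean inhibition over the triplicate runs exceeds the activity threshold set in the earlier primary screen, cut at about 20% in these data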
ADAM17 confirm – confirmation of inhibitors of human ADAM17; shares compounds with ADAM17 inh; recombinant ADAM17, EDANS/DABCYL QFRET peptide cleavage; inhibition, % at 6.95 µM; 2,900 tested, 65% active; AID 743257;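 active means mean inhibition across replicates above the hit cutoff set in the primary screen, cut at about 8.5% in these data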
A number is an active result; - = inactive; . = no result shown. Shown are actives, neighbours in structure and some others; about 2.9% of the full set was active somewhere.

SMILES | PLCg1 inh | KLK7 zymogen act | ADAM10 inh | PLCb3 inh | ADAM17 inh | ADAM10 counter | ADAM17 confirm
COc1ccc(/C=N/NC(=O)C(=O)/C=C2\NC3(CCCC3)Cc3ccccc32)cc1 | - | - | - | - | 11 | - | -
CCOc1ccc(S(=O)(=O)c2ccc(C)cc2)c2c1no[n+]2[O-] | - | - | - | - | 11 | - | -
COc1ccccc1NS(=O)(=O)c1ccc(C)c(NC(=O)c2ccc(S(=O)(=O)N3CCCCCC3)cc2)c1 | - | - | - | - | 12.1 | 35.5 | 18.4
COC(=O)[C@H](CC(C)C)N(CCCc1cn(Cc2ccccc2)nn1)S(=O)(=O)c1ccccc1Br | - | - | - | - | 13.4 | 35.5 | 15.3
O=C(c1ccccc1Cl)N1N=C(c2cccs2)CC1c1cccc(O)c1 (stereo not given) | - | - | - | - | 9.0 | - | -
COc1cccc(-c2cnc(C(O)c3cccc(OC)c3)[nH]2)c1 (stereo not given) | - | - | - | - | - | . | .
CCCCOCCCNC(=O)C[C@H]1C[C@@]2(C(=O)OC)C(=C[C@H](C3CCCC3)O[C@@H]2C)N(Cc2cccc3ccccc23)C1=O | - | - | - | - | - | . | .
O=C(NC1CCCCN(Cc2ccc(Cl)cc2)C1=O)c1ccc(F)c(F)c1 (stereo not given) | - | - | - | - | - | . | .
C[C@@H]1CN([C@@H](C)CO)S(=O)(=O)c2ccc(C#Cc3cccc(F)c3)cc2O[C@@H]1CN(C)CC1CC1 | - | - | - | - | - | . | .
CCOc1cc(N2CCOCC2)c(OCC)cc1NC(=O)CN1C(=O)NC2(CCc3ccccc32)C1=O (stereo not given) | - | - | - | - | 8.8 | - | -
O=C(/C=C/c1ccccc1Cl)Nc1cccc(O)c1 | - | - | - | - | 9.2 | - | -
CCCCNC(=O)C1(C)CCN1C(=O)c1cncc(Br)c1 (stereo not given) | - | - | - | - | - | . | .
N#CC(C#N)=C1C=C2C=C(N3CCCCCC3)CCC2CC1 (stereo not given) | - | - | - | - | 9.7 | - | -
COc1ccc(-c2onc(C)c2-c2cnn(-c3ccccc3)c2)c(O)c1C | - | - | - | - | - | . | .
COc1cccc(C(=O)c2c(-c3ccccc3)ncc3cc(OC)c(OC)cc23)c1 | - | - | - | - | 13 | - | 19
CCc1ccc(/C=C2/Sc3ccccc3N(CC(=O)NCC3CCCO3)C2=O)cc1 (stereo not given) | - | - | - | - | 8.8 | - | -
Fc1cccc(-c2c(-c3ccccc3)ncc3cc(F)ccc23)c1 | - | - | - | - | - | . | .
CCN(CC)c1ccc(C=Nn2c(C)nnc2C)cc1 | - | - | - | - | - | . | .
CC(C)=CCc1cc([C@@H]2COc3c(ccc4c3C=CC(C)(C)O4)C2)c(O)cc1O | - | - | - | - | 13 | - | -
FC(F)(F)c1ccccc1C(C#Cc1ccccc1)NCc1ccc2c(c1)OCO2 (stereo not given) | - | - | - | - | - | . | .
CCOC(=O)c1ccc(N2C(=O)c3n[nH]c(C)c3C2c2ccco2)cc1 (stereo not given) | - | - | - | - | - | . | .
COc1c(NC=O)c2c(c([N+](=O)[O-])c1OC)C(=O)OC2 | - | - | - | - | 8.8 | - | -
COc1ccc(CNS(=O)(=O)/C=C/c2ccc(OC)cc2CNC(=O)OC(C)(C)C)cc1 | - | - | - | - | 9.4 | 23.5 | 9.7
CCOC(=O)N1CCC(NC(=O)c2ccc3c(c2)N=C(C)c2c(C)ccc(C)c2S3)CC1 | - | - | - | - | - | . | .
C[C@H](CO)N1C[C@H](C)[C@@H](CN(C)Cc2ccc3c(c2)OCO3)Oc2cc(Br)ccc2S1(=O)=O | - | - | - | - | 8.9 | 25 | 14
SMILES | PLCg1 inh | KLK7 zymogen act | ADAM10 inh | PLCb3 inh | ADAM17 inh | ADAM10 counter | ADAM17 confirm
OC(c1ccccc1)c1ncc(-c2ccc(Cl)cc2)[nH]1 (stereo not given) | - | - | - | - | - | . | .
NNC(=O)c1cc2c(ccc3ccccc32)o1 | - | - | - | - | - | . | .
O=C(NN1C(=O)c2ccccc2NC12CCCCC2)c1ccccc1 | - | - | - | - | - | . | .
O=C(OCC#CCSc1nnc(-c2cccc3ccccc23)o1)c1ccc(C(F)(F)F)cc1 | - | . | - | - | - | . | .
CCOc1ccc(CN(C)C(=O)c2ccc(S(=O)(=O)N(C)c3ccccc3OC)cc2)cc1 | 10.1 | - | - | - | 17.9 | - | -
CC(C)Oc1cc(NC(=O)CS(=O)CC(=O)Nc2cccc(C(F)(F)F)c2)c(Cl)cc1Cl (stereo not given) | - | - | - | - | 9.2 | 31 | 16
CC(C)c1ccc(NC(=O)NN2CCOCC2)cc1 | - | - | - | - | - | . | .
O=C(NCCn1cc(SCc2ccccc2)c2ccccc21)c1ccccc1F | - | - | - | - | 10 | - | 9.2
COC(=O)[C@]12C[C@H](CC(=O)NCC3CCCCC3)C(=O)N(CCc3ccc(OC)c(OC)c3)C1=C[C@H](C(C)(C)C)O[C@@H]2C | - | - | - | - | 9.7 | - | 11
O=c1[nH][nH]c(-c2ccccc2)c1C=Nc1ccc(C(F)(F)F)cc1 | - | - | - | - | 12.7 | - | -
Cc1ccc(C(=O)CC2C(=O)N(c3ccccc3)C(=S)N2c2ccccc2)cc1 (stereo not given) | - | - | - | - | 9.3 | 44 | 19
CC(C)N1CCCCC(NC(=O)c2ccc(Cl)cc2Cl)C1=O (stereo not given) | - | - | - | - | - | . | .
Cc1nn(Cc2noc(C(=O)NCc3ccccn3)n2)c(C)c1Br | - | - | - | - | 9.6 | - | -
COc1ccc(OC)c(CN2C(=O)CCCCC2(C)c2nnnn2C2CCCC2)c1 (stereo not given) | - | - | - | - | - | . | .
CC(OC(=O)c1ccccn1)C(=O)Nc1ccc2c(c1)OCCO2 (stereo not given) | - | - | - | - | - | . | .
O=C(Nc1nn(Cc2ccc(Cl)cc2)cc1Br)c1ccc(COc2ccccc2Cl)o1 | - | - | - | - | 10 | 33 | 18
CCC(O)CNC(=O)NC(=C(Cl)Cl)c1ccc(C)c(F)c1 (stereo not given) | - | - | - | - | - | . | .
COc1cccc(C(Nc2ccccc2)c2ccc3ccc(C)nc3c2O)c1 (stereo not given) | - | - | - | - | 16.9 | - | 14.7
CC1=C(C(=O)N2CCOCC2)CC(CC(=O)NCc2cccs2)C(=O)N1Cc1ccc(C(C)(C)C)cc1 (stereo not given) | - | - | - | - | - | . | .
CC(C)CN(CC(C)C)S(=O)(=O)c1cc([N+](=O)[O-])ccc1N1CCCCCC1 | - | - | - | - | - | . | .
